# Active and inactive are the calls of the source.
# What was measured:
# [1] = test system: PRMT1 (protein arginine N-methyltransferase 1); test: PRMT1 binders on small-molecule microarrays, primary screen, biochemical, small-molecule microarray, 635 nm fluorescence (AID 1088); conditions: small-molecule microarray binding, higher = more signal;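 further: binding of Prmt1 protein to compounds spotted on small-molecule microarray slides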
# [2] = yeast growth modulation, basal conditions, primary screen, YJM789 clinical isolate, OD600, 24 h (AID 1089);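 further: growth of clinical yeast isolate S. cerevisiae YJM 789 seeded 1000 cells per well; test concentration not given here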; conditions: S. cerevisiae YJM789 growth, higher = more signal, called active from +8 up or from −8 down
# [3] = fission yeast growth modulation, primary screen, strain 972, OD600, 24 h, no modulator (AID 1090);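 further: basal condition with compound alone and no growth modifier present; test concentration not given here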; conditions: S. pombe 972 growth, higher = more signal, called active from +8 up or from −8 down
# [4] = S. cerevisiae growth modulation with rapamycin, primary screen, strain BY4716, OD600, 96 h (AID 1091); conditions: higher = more signal, called active from +8 up or from −8 down; further: test concentration not given here
# [5] = molecular target: Torsin-1A-interacting protein 2 (Homo sapiens) (UniProt Q8NFQ8); test: LULL1 binders on small-molecule microarray, primary screen, cell lysate, human LULL1 lysate, 635/667 nm fluorescence (AID 1092); conditions: hLULL1 lysate binding, 635 nm fluorescence, higher = more signal;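 further: probe is lysate of COS7 cells overexpressing human LULL1; score merges per-feature 667 nm fluorescence with signal-to-noise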
# [6] = E. coli growth modulation, two-sided OD650, primary screen, E. coli filamentation project, strain DRC41, 24 h (AID 1093); conditions: OD650, 24 h, higher = more signal, called active from +8 up or from −8 down;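 further: MC1000 strain lacking acrAB efflux and sulA so SOS filamentation is blocked; test concentration not given here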
# [7] = small-molecule microarray binders of probe aLefty2, primary screen, biochemical, biotinylated probe, 635/667 nm fluorescence (AID 1094); conditions: higher = more signal;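 further: score merges spot fluorescence near 667 nm with spot signal-to-noise ratio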
# [8] = test system: Noggin (protein binding on small-molecule microarray); test: Noggin binders on small-molecule microarray, primary screen, biochemical, 635/667 nm fluorescence (AID 1095); conditions: 635 nm fluorescence, higher = more signal;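 further: score merges 667 nm feature fluorescence with signal to noise over triplicate slides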
# [9] = molecular target: Neurogenic locus notch homolog protein 3 (Homo sapiens) (UniProt Q9UM47); test: NOTCH3 binders on small-molecule microarray, primary screen, biochemical, 635/667 nm fluorescence (AID 1096); conditions: NOTCH3 binding, 635 nm fluorescence, higher = more signal
# [10] = small-molecule microarray binders of probe aEGFR, primary screen, biochemical, biotinylated probe, 635/667 nm fluorescence (AID 1097); conditions: higher = more signal;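 further: probe is a biotinylated anti-EGFR antibody binding compounds printed on slides; score combines fluorescence near 667 nm and signal to noise of each spot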
# Chain of Torsin-1A-interacting protein 2 (Homo sapiens) (Q8NFQ8 whole entry, looked up): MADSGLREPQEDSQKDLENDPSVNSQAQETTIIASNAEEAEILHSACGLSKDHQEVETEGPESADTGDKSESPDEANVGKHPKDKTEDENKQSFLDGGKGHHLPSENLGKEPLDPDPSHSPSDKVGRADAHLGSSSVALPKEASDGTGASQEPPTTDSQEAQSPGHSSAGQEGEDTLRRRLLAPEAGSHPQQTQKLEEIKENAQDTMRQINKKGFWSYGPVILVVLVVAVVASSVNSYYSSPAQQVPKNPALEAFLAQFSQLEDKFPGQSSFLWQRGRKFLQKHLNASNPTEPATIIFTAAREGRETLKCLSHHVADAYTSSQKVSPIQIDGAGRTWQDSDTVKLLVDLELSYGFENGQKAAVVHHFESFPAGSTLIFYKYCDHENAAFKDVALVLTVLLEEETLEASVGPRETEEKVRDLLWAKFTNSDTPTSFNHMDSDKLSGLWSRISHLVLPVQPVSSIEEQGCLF
# Chain of Neurogenic locus notch homolog protein 3 (Homo sapiens) (Q9UM47 whole entry, looked up): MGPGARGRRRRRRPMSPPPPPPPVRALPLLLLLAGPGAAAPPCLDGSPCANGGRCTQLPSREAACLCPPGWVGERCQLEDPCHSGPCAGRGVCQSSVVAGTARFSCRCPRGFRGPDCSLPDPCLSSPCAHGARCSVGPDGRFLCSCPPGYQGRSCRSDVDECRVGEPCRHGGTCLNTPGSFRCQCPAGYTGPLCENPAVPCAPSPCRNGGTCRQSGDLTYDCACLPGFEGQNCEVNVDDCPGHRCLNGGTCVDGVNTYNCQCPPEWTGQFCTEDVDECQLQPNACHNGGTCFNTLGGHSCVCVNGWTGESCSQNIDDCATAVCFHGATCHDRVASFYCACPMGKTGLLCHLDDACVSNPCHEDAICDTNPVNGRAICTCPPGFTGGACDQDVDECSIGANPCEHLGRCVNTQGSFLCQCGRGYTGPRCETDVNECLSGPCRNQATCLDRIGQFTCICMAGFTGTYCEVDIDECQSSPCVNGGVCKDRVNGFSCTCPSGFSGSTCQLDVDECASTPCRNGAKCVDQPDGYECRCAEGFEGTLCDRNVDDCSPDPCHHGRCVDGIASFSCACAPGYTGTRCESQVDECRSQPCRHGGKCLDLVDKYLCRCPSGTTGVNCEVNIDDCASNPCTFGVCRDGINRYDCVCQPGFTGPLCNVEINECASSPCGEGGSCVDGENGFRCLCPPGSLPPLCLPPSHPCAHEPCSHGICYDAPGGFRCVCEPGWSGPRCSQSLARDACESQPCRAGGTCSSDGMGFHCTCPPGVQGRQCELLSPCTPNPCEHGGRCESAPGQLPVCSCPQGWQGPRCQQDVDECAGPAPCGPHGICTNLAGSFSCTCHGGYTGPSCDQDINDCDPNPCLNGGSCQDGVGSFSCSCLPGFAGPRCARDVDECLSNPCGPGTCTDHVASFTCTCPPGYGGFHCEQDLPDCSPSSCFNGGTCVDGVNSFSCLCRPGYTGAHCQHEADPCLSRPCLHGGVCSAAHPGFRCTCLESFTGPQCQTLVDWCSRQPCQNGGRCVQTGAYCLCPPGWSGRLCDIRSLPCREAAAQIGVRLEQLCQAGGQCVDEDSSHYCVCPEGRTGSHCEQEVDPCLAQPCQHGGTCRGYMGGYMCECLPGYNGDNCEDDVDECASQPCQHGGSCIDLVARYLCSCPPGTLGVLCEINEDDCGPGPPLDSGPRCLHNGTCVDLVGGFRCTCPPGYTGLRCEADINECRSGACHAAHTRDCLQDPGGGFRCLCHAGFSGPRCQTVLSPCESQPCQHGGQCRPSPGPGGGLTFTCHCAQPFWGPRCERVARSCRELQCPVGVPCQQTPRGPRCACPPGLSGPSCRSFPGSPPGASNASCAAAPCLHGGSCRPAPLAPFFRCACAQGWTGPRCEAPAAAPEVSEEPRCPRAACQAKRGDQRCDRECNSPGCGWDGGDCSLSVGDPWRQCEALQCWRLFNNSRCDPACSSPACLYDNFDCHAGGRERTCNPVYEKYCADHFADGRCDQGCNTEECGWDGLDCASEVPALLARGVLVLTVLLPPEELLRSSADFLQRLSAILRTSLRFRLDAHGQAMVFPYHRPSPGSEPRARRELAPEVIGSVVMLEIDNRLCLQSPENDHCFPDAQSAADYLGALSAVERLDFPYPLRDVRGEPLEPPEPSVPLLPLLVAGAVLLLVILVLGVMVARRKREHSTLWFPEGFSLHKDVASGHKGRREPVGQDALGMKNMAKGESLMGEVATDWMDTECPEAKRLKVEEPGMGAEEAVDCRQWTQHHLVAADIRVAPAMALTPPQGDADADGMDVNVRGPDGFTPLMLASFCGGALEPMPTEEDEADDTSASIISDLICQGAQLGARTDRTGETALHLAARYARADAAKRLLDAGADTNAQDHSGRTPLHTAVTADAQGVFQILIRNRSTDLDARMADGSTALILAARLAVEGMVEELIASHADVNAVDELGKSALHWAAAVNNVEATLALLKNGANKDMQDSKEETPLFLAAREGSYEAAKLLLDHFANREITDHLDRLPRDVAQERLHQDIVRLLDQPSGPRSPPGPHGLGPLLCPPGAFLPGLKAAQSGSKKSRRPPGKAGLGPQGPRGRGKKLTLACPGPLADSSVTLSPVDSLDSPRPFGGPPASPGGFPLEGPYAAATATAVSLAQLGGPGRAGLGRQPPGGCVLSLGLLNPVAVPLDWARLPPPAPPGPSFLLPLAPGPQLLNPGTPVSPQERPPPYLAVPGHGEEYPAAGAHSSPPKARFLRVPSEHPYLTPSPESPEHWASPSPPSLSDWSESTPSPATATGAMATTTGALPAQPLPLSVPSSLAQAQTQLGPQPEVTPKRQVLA
Structure (SMILES),composite z-score [1],z-score [2],z-score [3],z-score [4],composite z-score [5],z-score [6],composite z-score [7],composite z-score [8],composite z-score [9],composite z-score [10]
COc1ccc(C(=O)Nc2ccc3c(c2)[C@]2(O[C@@H](CCO)[C@H]([Si](C)(C)c4ccc(OC)cc4)[C@H]2C)C(=O)N3Cc2ccccc2)cc1,1.3,0.122 (inactive),-3.28 (inactive),3.8 (inactive),0.468,1.11 (inactive),-0.175,0.78,0.163,-0.107
O=C(N1CCOCC1)[C@@]1(CCS(=O)(=O)c2ccccc2)COC(c2ccc(OCCCO)cc2)=N1,0.988,0.0962 (inactive),0.365 (inactive),-0.408 (inactive),3.18,1.01 (inactive),-0.139,0.0307,0.0961,-0.174
C=C(CCCC)/C(=C/C[C@@H](OC(=O)c1ccncc1)c1ccccc1OCCO)c1cc(C(=O)OC)ccc1OC,1.49,0.176 (inactive),-0.587 (inactive),0.259 (inactive),2.75,0.478 (inactive),-0.0154,0.987,0.754,0.0895
COCCCNC(=O)[C@@]1(C)c2ccccc2C(=O)N(c2ccc(C)cn2)[C@H]1c1ccc(CO)cc1,0.194,-0.435 (inactive),-0.473 (inactive),-1.67 (inactive),3.55,0.288 (inactive),-0.428,-0.978,-0.99,-0.427
O=C1O[C@@H](c2ccccc2)[C@@H](c2ccccc2)N2[C@@H](c3ccc(O)cc3)[C@]3(C(=O)Nc4ccc(C#CC5=CCCCC5)cc43)[C@@H](C(=O)Nc3nc4ccccc4s3)[C@H]12,1.54,0.424 (inactive),0.015 (inactive),0.606 (inactive),2.86,0.481 (inactive),0.455,1.04,1.04,0.127
C=CCOC(=O)[C@@H]1[C@H]2C(=O)O[C@H](c3ccccc3)[C@H](c3ccccc3)N2[C@H](c2ccc(OCCOC(=O)[C@@H]3C[C@@H]4C(=O)N5CCC[C@H]5C(=O)N4[C@@H]3c3cccc(OCCO)c3)cc2)[C@@]12C(=O)Nc1ccc(I)cc12,1.55,0.581 (inactive),1.05 (inactive),2.18 (inactive),2.49,0.949 (inactive),-0.0756,1.9,1.11,-0.0387
C[C@]12C(=O)N(CCCCCO)[C@@H]3C(=O)N(c4ccc(Cl)cc4)CC=CC31O[C@@H]1/C=C\CCCOC(=O)C12 (stereo not given in full),-1.37,-0.299 (inactive),-1.14 (inactive),-0.637 (inactive),-1.43,-1.25 (inactive),-0.0986,-0.757,-0.0346,-0.172
COC(=O)[C@@]1(Cc2ccc(F)cc2)[C@H]2c3cc(C(=O)N(C)C)n(Cc4ccc(C)c(F)c4F)c3C[C@H]2CN1C(=O)c1ccccc1,-0.495,0.28 (inactive),1.18 (inactive),0.934 (inactive),3.18,0.583 (inactive),0.439,-0.724,0.876,0.856
COC(=O)C(CC#Cc1ccc2c(c1)[C@]1(C(=O)N2)[C@H](c2ccc(OCCO)cc2)N2[C@H](c3ccccc3)[C@H](c3ccccc3)OC(=O)[C@H]2[C@@H]1C(=O)O)C(=O)OC,1.53,2.49 (inactive),-0.0363 (inactive),-0.881 (inactive),3.1,1.95 (inactive),0.607,0.612,0.822,0.374
COCCOC(=O)N1C(=O)[C@@]2(c3cc(C#CC4(O)CCCCCC4)ccc31)[C@H](C(=O)NC[C@H](O)c1ccccc1)[C@H]1C(=O)O[C@H](c3ccccc3)[C@H](c3ccccc3)N1[C@@H]2c1ccc(OCCO)cc1,1.55,1.94 (inactive),0.814 (inactive),5.65 (inactive),2.33,1.35 (inactive),-0.121,1.78,1.15,-0.0978
O=C1OCC=C[C@H]2OC34C=CCN(CCN5CCOCC5)C(=O)[C@H]3N(CCCCCO)C(=O)[C@@H]4[C@@H]12 (stereo not given in full),-0.0623,-1 (inactive),-0.586 (inactive),-0.406 (inactive),2.22,-0.0128 (inactive),-0.0282,0.0316,-0.255,-0.0831
CC1=C2[C@@H](CCc3ccccc3)OB(O)C[C@@H]2[C@@H]2C(=O)C=CC(=O)[C@@H]2C1,1.31,-0.689 (inactive),-15.6 (active),-0.679 (inactive),0.775,-0.315 (inactive),0.0037,0.642,1.1,0.0484
COC(=O)[C@@]1(Cc2ccc(OC)cc2)[C@H]2c3cc(C(=O)N4CCCC4)n(CCF)c3C[C@H]2CN1C(=O)c1ccccc1,0.669,0.366 (inactive),1.13 (inactive),0.4 (inactive),3.56,-1.09 (inactive),1.64,-0.183,1.12,1.37
C=C[C@H](C)[C@H](OC(=O)Nc1ccc(SC)cc1)c1ccc(O)c2ccccc12,0.214,-21.7 (active),-20.8 (active),-2.22 (inactive),0.803,0.949 (inactive),-0.125,0.174,-0.673,-0.305
O=C1OCCC=C[C@H]2OC34C=CCN(Cn5nnc6ccccc65)C(=O)[C@H]3N(CCCCCO)C(=O)[C@@H]4C12 (stereo not given in full),-0.285,-0.0057 (inactive),-0.439 (inactive),-0.506 (inactive),1.43,0.141 (inactive),-0.0674,-0.825,-0.135,-0.2
C=CCNC(=O)[C@H]1[C@@H]2C(=O)O[C@@H](c3ccccc3)[C@@H](c3ccccc3)N2[C@@H](c2ccc(OCCO)cc2)[C@]12C(=O)N(C(=O)OCCOC)c1ccc(C#CC3=CCCCC3)cc12,1.55,0.573 (inactive),0.656 (inactive),2.97 (inactive),2.76,1.89 (inactive),-0.0477,0.826,1.09,-0.0237
COC(=O)[C@@]1(Cc2ccccc2)[C@H]2c3cc(C(=O)N4CCCC4)n(CCO)c3C[C@H]2CN1C(=O)c1ccccc1,0.718,-0.598 (inactive),1.45 (inactive),-1.88 (inactive),2.92,-0.237 (inactive),1.35,0.815,0.946,0.986
O=[N+]([O-])c1ccc(C[n+]2ccc(-c3ccc(CO)cc3)cc2)o1,1.47,-0.612 (inactive),-15.5 (active),0.196 (inactive),1.71,-0.818 (inactive),-0.129,0.526,1.16,-0.0703
COCC(=C=CC[C@@H](O)c1ccccc1OCCO)C[C@@H](O)COCc1ccccc1,1.23,-0.893 (inactive),-1.68 (inactive),-1.26 (inactive),2.62,1.73 (inactive),0.437,1.01,-0.0082,0.0017
O=C(CS)NCCCCCNC(=O)[C@@H]1C[C@@H]2C(=O)N3CCC[C@H]3C(=O)N2[C@@H]1c1ccc(O)cc1,1.09,-0.0524 (inactive),-0.207 (inactive),0.0036 (inactive),2.81,0.0681 (inactive),-0.0279,-0.0286,0.164,-0.118
C=C(C)[C@@H]1CC=C(C(O)C2C=CC3C(=O)N(C4CCCCC4)C(=O)C3N2Nc2ccc(OC)cc2)CC1 (stereo not given in full),1.55,0.188 (inactive),0.707 (inactive),0.785 (inactive),3.27,-0.357 (inactive),-0.0009,0.593,1.07,-0.0034
CC(C)NC(=O)[C@@]1(Cc2ccccc2I)c2ccccc2C(=O)N(Cc2ccccc2C(F)(F)F)[C@H]1c1ccc(CO)cc1,1.53,-0.442 (inactive),-1.48 (inactive),-0.918 (inactive),2.84,0.125 (inactive),0.158,0.461,0.662,-0.0304
CCCCC=C[C@@H](NC(=O)CCc1ccccc1)c1ccccc1,0.887,0.174 (inactive),-1.52 (inactive),2.19 (inactive),1.43,-1.52 (inactive),0.138,0.0567,1.12,0.0184
CCCC[C@H]1OB(O)C[C@H]2C1=C(COc1ccccc1)Cn1c(=O)n(-c3ccccc3)c(=O)n12,0.905,0.54 (inactive),-4.94 (inactive),0.59 (inactive),2.24,-0.298 (inactive),-0.116,0.836,0.733,-0.0947
C=C(/C(=C/C[C@@H](OC(=O)c1ccncc1)c1cccc(OCCO)c1)c1cc(C(=O)OC)ccc1OC)C(C)C,1.33,-0.117 (inactive),-1.22 (inactive),-0.35 (inactive),1.54,1.03 (inactive),0.0233,0.548,0.93,-0.0476
COc1ccc(C#Cc2ccc3c(c2)[C@]2(C(=O)N3)[C@H](C(N)=O)[C@H]3C(=O)O[C@H](c4ccccc4)[C@H](c4ccccc4)N3[C@@H]2c2ccc(O)cc2)cc1,1.56,1.47 (inactive),0.107 (inactive),2.28 (inactive),2.94,-0.103 (inactive),-0.0258,0.176,0.664,0.391
[N-]=[N+]=Nc1ccccc1C[C@]1(C(=O)NCCN2CCOCC2)N=C(c2ccc(OCCCO)cc2)O[C@H]1c1ccccc1N=[N+]=[N-],1.55,-2.65 (inactive),-4.92 (inactive),-0.821 (inactive),3.37,0.683 (inactive),0.491,0.708,1.03,0.542
